Measurements as given in PubChem BioAssay AID720650 (Broad Institute, 2013).
Calls of active or inactive are those of the source. No rule for the calls is given here.

test: Biochemical counterscreen for C difficile toxins, absence of UDPG, inhibitor dose response (AID 720650); settings: series mostly up to 19.5 µM

Question: Which AC50 does the source give for `CC(=O)N(c1ccccc1C)S(=O)(=O)c1ccc(Cl)cc1` here?
Answer: inactive

Question: Which AC50 does the source give for `O=C(Nc1nnc(-c2ccco2)o1)C1CC1` here?
Answer: > 39 µM (inactive)

Question: With `Cc1ccc(CNC(=O)Nc2cccc(C)c2)cc1` as the compound, how does the AC50 read?
Answer: inactive

Question: With `CC(C)(Oc1ccc(Cl)cc1)C(=O)NC1CC1` as the compound, how does the AC50 read?
Answer: inactive

Question: With `Cc1n[nH]c(=O)nc1Nc1ccc(O)cc1` as the compound, how does the AC50 read?
Answer: 11.8 µM (active)

Question: For `Cc1ccc(S(=O)(=O)Nc2cccnc2Oc2ccc(Cl)cc2)cc1`, which AC50 is on record?
Answer: inactive

Question: Which AC50 does the source give for `COCC(=O)N1CC[C@@H]2[C@H]1c1cc(-c3ccccc3)ccc1N(C)[C@H]2CO` here?
Answer: 6.54 µM (active)

Question: For `O=C(C[C@@H]1C[C@@H]2c3cc(NC(=O)c4ccc5c(c4)OCO5)ccc3O[C@@H]2[C@@H](CO)O1)NCc1cccc(F)c1`, which AC50 is on record?
Answer: inactive

Question: Which AC50 does the source give for `Fc1cccc(NC(=S)NNc2c3ccccc3nc3ccccc23)c1` here?
Answer: inactive

Question: Which AC50 does the source give for `Cc1c(O)ccc(NC(=O)/C=C/c2ccccc2)c1C` here?
Answer: > 39 µM (inactive)

Question: With `O=C(C[C@@H]1CC[C@H]2[C@@H](COC[C@H](O)CN2C(=O)c2ccccn2)O1)NC1CCC1` as the compound, how does the AC50 read?
Answer: inactive

Question: Which AC50 does the source give for `O=C(C[C@H]1CC[C@H]2[C@@H](COC[C@@H](O)CN2Cc2ccccc2)O1)NCCc1ccccc1` here?
Answer: inactive

Question: For `CC(=O)NC(Cc1ccccc1)C(=O)Oc1ccc2ccccc2c1` (centres undefined), which AC50 is on record?
Answer: inactive

Question: For `CC1C(c2ccc3c(c2)OCO3)c2cc3c(cc2OC1N1CCOCC1)OCO3` (centres undefined), which AC50 is on record?
Answer: inactive

Question: For `Nc1ccc(Sc2ccc(N)cc2)cc1`, which AC50 is on record?
Answer: 3.22 µM (active)

Question: For `Cc1ccc2c(c1)-c1c(cnn1CC(=O)NC(C)CCc1ccco1)CO2` (centres undefined), which AC50 is on record?
Answer: inactive

Question: For `CC(=O)C1=CCC(c2ccc(C)cc2)N(S(=O)(=O)c2ccc(C)cc2)C1` (centres undefined), which AC50 is on record?
Answer: > 39 µM (inactive)

Question: Which AC50 does the source give for `CNC(=O)C1CCN(S(=O)(=O)c2c(C)noc2/C=C/c2cccc(C)c2)CC1` here?
Answer: inactive

Question: With `Cc1ccc(CN2C(=O)CN=C(c3ccccc3)c3ccccc32)cc1` as the compound, how does the AC50 read?
Answer: inactive

Question: Which AC50 does the source give for `CCOC(=O)N1CCN(C(=S)NC(=O)c2ccc(F)c(F)c2)CC1` here?
Answer: inactive

Question: With `O=C(Nc1ccc(O)cc1)c1ccc2c(c1)C(=O)N(Cc1ccco1)C2=O` as the compound, how does the AC50 read?
Answer: 9.58 µM (active)

Question: For `C[C@@H]1CN([C@@H](C)CO)C(=O)c2c(c3ccccc3n2C)-c2ccccc2CO[C@@H]1CN(C)C`, which AC50 is on record?
Answer: inactive

Question: For `COc1cc(/C=N/NC(=O)c2cccc([N+](=O)[O-])c2)ccc1O`, which AC50 is on record?
Answer: inactive

Question: With `COc1cc(-c2noc(C)c2C#CC2(O)CCCCC2)cc(OC)c1OC` as the compound, how does the AC50 read?
Answer: inactive

Question: Which AC50 does the source give for `COC(=O)CN1C(C)=Nc2ccc(Br)cc2C1c1ccccc1` (centres undefined) here?
Answer: inactive

Question: Which AC50 does the source give for `COc1ccc(C(=O)Nc2ccc3c(c2)C(=O)N(C)[C@@H]2CC[C@H](CC(=O)NCC4CC4)O[C@H]2CO3)cc1` here?
Answer: inactive

Question: Which AC50 does the source give for `Cn1cnnc1SCC(=O)NC1CCCCC1` here?
Answer: inactive

Question: Which AC50 does the source give for `CC(=O)c1ccc(Nc2ccc(-c3ccccc3F)nn2)cc1` here?
Answer: > 39 µM (inactive)

Question: Which AC50 does the source give for `Cc1ccc2ccc[n+](Cc3ccccc3)c2c1` here?
Answer: inactive

Question: With `Oc1ccc(/C=N/Nc2nc(N3CCCC3)nc(N3CCCC3)n2)cc1O` as the compound, how does the AC50 read?
Answer: inactive

Question: With `CC1(C)Cc2c(sc3ncn4c(=S)[nH]nc4c23)CO1` as the compound, how does the AC50 read?
Answer: 13.9 µM (active)

Question: Which AC50 does the source give for `COc1ccc(N2CCN(CCNC(=O)Nc3cc(Cl)ccc3OC)CC2)cc1` here?
Answer: inactive

Question: With `COc1cccc(Oc2ccc3nnc(C(F)(F)F)n3n2)c1` as the compound, how does the AC50 read?
Answer: inactive

Question: For `CCCn1c(N)c(C(=O)COC(=O)c2cccc(S(=O)(=O)N3CCOCC3)c2)c(=O)[nH]c1=O`, which AC50 is on record?
Answer: inactive

Question: Which AC50 does the source give for `Cc1nc(S(=O)(=O)N(C)Cc2ccccc2)c(C#N)c(C)c1Cl` here?
Answer: inactive

Question: For `Oc1ccc(NC(=S)Nc2ccccc2)cc1`, which AC50 is on record?
Answer: 18.6 µM (active)

Question: For `CC(C)CNC(=O)c1c(F)c(F)c(F)c(F)c1F`, which AC50 is on record?
Answer: inactive

Question: For `CC(Sc1nc(N)cc(=O)[nH]1)C(=O)NCC(=O)Nc1ccc(F)c(F)c1F` (centres undefined), which AC50 is on record?
Answer: inactive

Question: With `COc1cc2nncc(SC)c2cc1OC` as the compound, how does the AC50 read?
Answer: inactive
